Consider 16 compounds from PubChem BioAssay (NCI).

Holding throughout (experiment): NCI-60 one-dose screen, 48 h (100 = growth as untreated, 0 = no growth, -100 = all killed)
What all share (conditions): 10 µM

The subject of experiment [1] is NCI-H23 lung.
Experiment [2] concerns NCI-H226 lung.
Experiment [3] concerns NCI-H460 lung.
Experiment [4] deals with HOP-92 NSCLC.
Experiment [5] has as its system NCI-H522 lung.
Experiment [6] relates to A549/ATCC NSCLC.
Experiment [7] deals with 786-0 renal.
Experiment [8] has as its system COLO 205 colon.

The structures appear in SMILES notation. Compounds without any hit were thinned out: in the full panel of roughly 83,000, 20% have a hit.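 Method: cells in 96-well plates; compound added at one concentration; 48 h incubation; percent growth measured; values under 10 scored active.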 A number with no mark means an inactive call. Calls of active or inactive are those of the source.

In the case of `N#Cc1c(-c2ccc(Cl)cc2)n(O)c2ccccc12`, the growth in experiment [1] is -13.5% (active); in experiment [2], 75.7%; in experiment [3], 9.12% (active); in experiment [4], -8.45% (active); in experiment [5], 10.7%; in experiment [6], 26.9%. Moreover, the growth in experiment [7] is 8.19% (active); in experiment [8], 115%.
Regarding `COc1ccc(C(=O)N/N=C/c2cc(C(F)(F)F)ccc2Cl)cc1`, the growth was 81.3% in experiment [1]; 82.3% in experiment [2]; 99.8% in experiment [3]; 90.2% in experiment [4]; 82.1% in experiment [5]; 97.4% in experiment [6]. The growth in experiment [7] and in experiment [8] was 104% throughout.
For `Clc1nc2ccc(Br)cc2cc1-c1nc2ccccc2[nH]1`, the growth in experiment [1] is 90.6%; in experiment [2], 98.5%; in experiment [3], 73.2%; in experiment [4] it was 71.3%; in experiment [5] it was 53.1%; in experiment [6], 17.2%. Moreover, the growth was 91% in experiment [7] and 107% in experiment [8].
As for `COc1ccc(-c2nn(-c3cccc(Cl)c3)cc2-c2c(C#N)c(=O)n3[nH]c(-c4ccccc4)nc3c2C#N)cc1`, the growth in experiment [1] is 81.1%; in experiment [2] it was 88%; in experiment [3] it was 105%; in experiment [4], 93.3%; in experiment [5] it was 72.4%; in experiment [6] it was 98.9%. Moreover, the growth is 89.4% in experiment [7] and 123% in experiment [8].
`Cc1ccc(C2=NN(c3ccc(S(C)(=O)=O)cc3)C(=O)CC2)cc1`: the growth was -19.6% (active) in experiment [1]; 77.6% in experiment [2]; 12.8% in experiment [3]; 60.9% in experiment [4]; -28.5% (active) in experiment [5]; 36.6% in experiment [6]. Moreover, the growth in experiment [7] is 38.3%; in experiment [8], 4.23% (active).
`COc1cccc(-c2nc3sccn3c2-c2cccc(S(C)(=O)=O)c2)c1`: the growth in experiment [1] was 85.4%; in experiment [2], 90.1%; in experiment [3], 106%; in experiment [4] it was 87.3%; in experiment [5] it was 102%; in experiment [6], 102%. For the same compound, the growth was 100% in experiment [7] and 114% in experiment [8].
In the case of `CN(C)CCOc1ccc(-c2nc3sccn3c2-c2ccnc(S(C)(=O)=O)n2)cc1`, the growth in experiment [1] was 103%; in experiment [2], 102%; in experiment [3], 103%; in experiment [4], 57%; in experiment [5], 106%; in experiment [6] it was 95%. Also, the growth in experiment [7] was 105%; in experiment [8], 114%.
On to `C1CN(CC2CCC(CN3CCOCC3)O2)CCO1` (stereo unspecified), for which the growth in experiment [1] is 98.6%; in experiment [2] it was 107%; in experiment [3], 110%; in experiment [4] it was 120%; in experiment [5] it was 66.2%; in experiment [6], 96.9%. For the same compound, the growth in experiment [7] is 99.7%; in experiment [8], 60.8%.
Take `N#CC1=CC2CN(Cc3ccccc3)C1C1C(=O)N(c3ccccc3)C(=O)C21` (stereo unspecified): the growth in experiment [1] was 88%; in experiment [2], 97.7%; in experiment [3] it was 101%; in experiment [4], 108%; in experiment [5] it was 106%; in experiment [6], 95.5%. Moreover, the growth in experiment [7] was 102%; in experiment [8] it was 98.2%.
For `CCn1c(CSc2nc3ccccc3c(=O)n2CCc2ccccc2)n[nH]c1=S`, the growth in experiment [1] was 65.6%; in experiment [2] it was 78.1%; in experiment [3], 96.5%; in experiment [4], 85.9%; in experiment [5] it was -5% (active); in experiment [6] it was 84.6%. Besides, the results for the growth in experiment [7] and in experiment [8] were 81.7% and 105%, respectively.
In the case of `O=C1NC(=O)c2c(CCCSc3nc4ccccc4c(=O)n3CCc3ccccc3)cccc21`, the growth in experiment [1] was 76.7%; in experiment [2] it was 82.9%; in experiment [3] it was 83.8%; in experiment [4], 94.5%; in experiment [6] it was 89.4%; in experiment [7] it was 78.6%. Moreover, the growth in experiment [8] is 118%.
Take `Cc1c(C(N)=O)sc2c1c(=O)n(Cc1ccccc1)c1nnc(-c3ccc(Br)cc3)n21`: the growth is 39% in experiment [1]; 26.6% in experiment [2]; 4.4% (active) in experiment [3]; 43.4% in experiment [4]; 47.9% in experiment [5]; 10.1% in experiment [6]. Besides, the growth in experiment [7] was -15.5% (active); in experiment [8] it was 16.8%.
In the case of `O=C(CN1CCN(C(=O)c2ccccc2)CC1)Nc1ccccc1SCc1ccccc1`, the growth in experiment [1] was 79%; in experiment [2], 81.5%; in experiment [3] it was 96.8%; in experiment [4], 71.4%; in experiment [5], 50.9%; in experiment [6] it was 83.4%. Besides, the growth is 79.3% in experiment [7] and 82.3% in experiment [8].
For the compound `COc1cc(/C=C/c2cc(/C=C/c3ccc(O)c(OC)c3)n(C(=O)Nc3ccc(C)cc3)n2)ccc1O`, the growth in experiment [1] is -10.4% (active); in experiment [2], -0.891% (active); in experiment [3], 10.1%; in experiment [4], -15.4% (active); in experiment [5] it was -19.3% (active); in experiment [6], 4.71% (active). In addition, the values for the growth in experiment [7] and in experiment [8] were -1.18% (active) and -25.8% (active), respectively.
As to `CCCCC(CC)CN=C(N)NC(N)=NCCCCCCN=C(N)NC(N)=NCC(CC)CCCC` (stereo unspecified), the growth in experiment [1] is -80% (active); in experiment [2], -63.1% (active); in experiment [3] it was -71.3% (active); in experiment [4] it was -53.9% (active); in experiment [6] it was -87.1% (active); in experiment [7], -31.2% (active). For the same compound, in experiment [8], the growth is -79.8% (active).
As to `Cc1c2cnccc2c(C)c2c1oc1ccccc12`, the growth in experiment [1] was 56.1%; in experiment [2], 69.4%; in experiment [3] it was 28.4%; in experiment [4], 113%; in experiment [5], 69.6%; in experiment [6], 43%. The growth in experiment [7] is 84.9%; in experiment [8] it was 52.3%.
